D1 agonist = Allosteric Agonists of the Human D1 Dopamine Receptor: qHTS; AID 504660, 2011; activation, % at 2 µM; HEK293 T-REx D1 cells, calcium flux, agonist mode; D(1A) dopamine receptor (Homo sapiens), P21728; hit rate 1% among 360,000; note: 0% is about no effect
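Tetracycline-induced HEK293 TREx D1 cells, force-coupled to calcium signalling, were dye-loaded with a no-wash calcium kit. Compound was pin-added after a 10 s baseline. Fluorescence was read kinetically at 1 cycle/s for 180 s, with calcium rises flagged as agonism.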
D1 PAM = Potentiators of Human D1 Dopamine Receptor: qHTS. HEK293 TREx D1 cells, calcium flux, dopamine EC20 potentiation. potentiation, % at 10 µM. hit rate 0.036% among 360,000. AID 504651, 2011; in the data active = potentiation above about 30%; note: 0% is about no effect
TRHR agonist = qHTS for Small Molecule Agonists and Allosteric Enhancers of Human TRH Receptor: Primary Screen for Agonists. activation, % at 2 µM. TRHR cells, calcium flux fluo-8, FDSS agonist mode. hit rate 0.18% among 360,000; note: 0% is about no effect
Target sequence (P34981 whole entry, looked up): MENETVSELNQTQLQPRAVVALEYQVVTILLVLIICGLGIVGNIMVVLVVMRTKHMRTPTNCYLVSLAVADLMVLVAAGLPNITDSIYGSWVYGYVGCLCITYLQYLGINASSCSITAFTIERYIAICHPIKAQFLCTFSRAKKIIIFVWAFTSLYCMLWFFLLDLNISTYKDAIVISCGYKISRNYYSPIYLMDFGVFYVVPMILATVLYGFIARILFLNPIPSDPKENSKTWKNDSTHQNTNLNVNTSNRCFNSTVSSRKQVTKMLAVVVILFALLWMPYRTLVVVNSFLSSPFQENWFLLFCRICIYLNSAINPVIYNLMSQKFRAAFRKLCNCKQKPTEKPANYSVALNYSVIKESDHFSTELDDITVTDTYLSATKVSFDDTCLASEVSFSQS
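In this calcium-flux screen, cells bearing human TRHR are dye-loaded with fluo-8, baselined for 10 cycles, then exposed to library compounds; positive kinetic calcium responses during the agonist phase mark hits, with TRH as control.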
TRHR PAM = qHTS for Small Molecule Agonists and Allosteric Enhancers of Human TRH Receptor: Primary Screen for Enhancers. Thyrotropin-releasing hormone receptor (Homo sapiens), P34981. TRHR cells, fluo-8 calcium fluorescence, EC20 TRH enhancement. enhancement, % at 2 µM. hit rate 0.66% among 360,000. AID 493056, 2011; in the data active = enhancement above about 30%; note: 0% is about no effect
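TRHR-expressing cells loaded with fluo-8 calcium dye were read kinetically (ex 480/em 530) during compound addition, then stimulated with an EC20 of TRH (10 nM final). Enhancement of the Gq-mediated intracellular calcium response was scored.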
D1 antag = Antagonist of Human D 1 Dopamine Receptor: qHTS | D(1A) dopamine receptor (Homo sapiens), P21728 | hit rate 3.2% among 360,000 | activity change, negative = inhibition, % at 10 µM | AID 504652, 2011 | HEK293 TREx D1 cells, calcium flux, dopamine EC80; active compounds read low; in the data active = activity change below about -30%; note: % is set by controls: 0 for no effect and ±100 for the full control effect
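Using tetracycline-induced force-coupled D1 Hek293 cells and a calcium dye, signals were followed for 180 s after compound, then for 180 s after EC80 dopamine, to detect inhibitors.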
Active calls of the source: *; / = no result given; ! = not confirmed by another sample. Most compounds without a hit are left out; they make up all but 4.7% or so of the library. Cut-off read from the data, not from the text of the source, unless noted: active = activation above about 30%; inactive = the rest.

SMILES	D1 agonist	D1 PAM	TRHR agonist	TRHR PAM	D1 antag
Cc1cc2c(s1)c1cnn(Cc3c(F)ccc(C)c3F)c(=O)c1n2C	0	12	0	4	-24
O=C(CSc1ncc2c(n1)-c1ccccc1N(Cc1ccc(F)cc1)S2(=O)=O)c1ccc(Br)cc1	2	0	2	-9	6
Cc1c(C(=O)Nc2nnc(C(F)(F)F)s2)oc2ccccc12	10	0	-1	6	-38*
Cc1cc(O)c2c(C)c(CC(=O)NCc3ccccc3Cl)c(=O)oc2c1	1	-3	0	0	-35*
Cc1ccc2nc(SCc3ccc([N+](=O)[O-])cc3)[nH]c2c1	3	-5	2	-11	-35*
COC(=O)Nc1ccc(SCC(=O)c2ccc(Cl)cc2)cc1	2	2	1	-3	-32*
CC(C)C(=O)Nc1ccc(NC(=O)c2ccc([N+](=O)[O-])cc2Cl)cc1	3	-4	1	5	-59*
CC1=CC=CC2=NC(=O)CC(C)(C(=O)N(CC(=O)NC3CCCC3)c3ccc(F)cc3)N12 (stereo not drawn)	1	-8	0	-3	-34*
CCOC(=O)c1sc2ncn(CC(=O)Nc3cccc(C)c3)c(=O)c2c1C	2	2	1	2	-35*
N=C1/C(=C/c2cccn2Cc2ccc(F)cc2)C(=O)N=C2SC=CN12	0	2	-1	-1	3
CNCC[C@@H](Oc1ccc(C(F)(F)F)cc1)c1ccccc1	46*	/	6	3	/
CCOc1ccccc1NC(=O)CCc1c(C)nn(-c2ccc(N3CCOCC3)nn2)c1C	0	-9	0	1	-68*
Cc1cccc(C(=O)NC2CCN(C#N)CC2)c1	-1	2	-2	-2	-15
O=[N+]([O-])c1ccc(/C=N/Nc2ccc3ccccc3c2)o1	40*	-2	6	-4	11
N#Cc1ccsc1NC(=O)c1cccc([N+](=O)[O-])c1	4	2	2	-2	11
Cc1ccc2c(c1)/C(=C/c1ccccc1C)C(=O)N2	2	0	-1	-2	-31*
Cn1c(CCNC(=O)c2ccco2)nc2cc(NC(=O)COc3ccc(Cl)cc3)ccc21	-1	1	0	-7	-4
CCN(Cc1ccccc1)S(=O)(=O)c1ccc2c(c1)NC(=O)CS2	8	-6	0	-4	-36*
CCN(CC)c1ccc(NC(=O)c2cc(C)nc3c2c(C)nn3-c2ccc(C)cc2)c(C)c1	2	4	1	-18	-3
CCc1cccc(C)c1NC(=O)CCn1nc(C)c2c(C)n(-c3ccccc3)nc2c1=O	0	0	0	-2	3
CCN(CC)c1cc(C)c2cc(NC(=O)/C=C/c3ccccc3OC(C)C)ccc2n1	1	0	0	-4	-11
CN(C)CCNC(=O)c1cc2c(s1)-c1ccccc1OC2	122*	-8	0	19	-53*
S=C(NC1CCCC1)NC1CC1	6	-5	0	18	-41*
CCC1(c2ccc(F)cc2)NC(=O)N(CC(=O)Nc2ccccc2C)C1=O (stereo not drawn)	23	-9	3	3	-6
CCCCCCN(CCCCCC)C(=O)Cc1c(-c2ccc(F)cc2)[nH]c2ccccc12	-1	-7	0	8	-61*
SMILES	D1 agonist	D1 PAM	TRHR agonist	TRHR PAM	D1 antag
CCOC(=O)c1ccc(-c2c(-c3ccccc3OC)sc3cc4c(cc23)OCO4)cc1F	4	1	1	0	/
COc1ccc(OC)c(N=CC2=C(O)CC(C)(C)CC2=O)c1	1	-7	0	6	1
COc1ccc(NC(=S)N2CCCC2c2ccc(OC)c(OC)c2)cc1 (stereo not drawn)	2	2	0	6	2
CC(=O)Oc1c(C)cc(Cl)cc1C(=O)Nc1ccc([N+](=O)[O-])cc1Cl	34*	-10	4	-5	-21
O=C(CSc1ccc(Cl)cc1)c1ccco1	5	-7	0	36*	-11
COC(=O)NC(=S)Nc1ccc(Oc2ccc(Cl)cc2)c(Cl)c1	6	-5	0	0	-35*
COc1cccc(NC(=O)COc2ccc(C(=S)N3CCN(C)CC3)cc2OC)c1	8	-1	1	0	-31*
Cn1ccc2c(OCC(=O)Nc3ccc([N+](=O)[O-])cc3)cccc2c1=O	3	0	0	11	-37*
O=[N+]([O-])c1ccc(/C=N/NC(=S)Nc2ccccc2)o1	9	-4	-1	-4	-3
CN(CC(=O)NC(=O)NCc1ccccc1)Cc1ccc(Cl)cc1	1	-4	0	9	2
COc1cc2c(cc1OC)C(c1cccs1)N(C(=O)c1cccnc1)CC2 (stereo not drawn)	0	-5	0	1	-9
c1ccc2c(c1)nc(N1CCOCC1)c1c3ccccc3[nH]c21	4	-4	0	-5	-57*
COc1cc2c3nnc(-c4ccc(F)cc4)c-3cn(Cc3ccccc3F)c2cc1OC	4	-4	0	7	-53*
O=C(C1CCCCN1S(=O)(=O)c1ccccc1)N1CCN(C(c2ccccc2)c2ccccc2)CC1 (stereo not drawn)	8	2	0	-2	-30*
CN1CCN(c2ccc(CNS(=O)(=O)c3ccccc3)cc2)CC1	4	-2	0	6	-35*
Cc1ccc(C(C(=O)NC2CCCC2)N(Cc2ccco2)C(=O)CCC(=O)Nc2cc(C)on2)cc1 (stereo not drawn)	2	-5	0	-1	-32*
COc1ccc(Cl)cc1C(=O)NCCN(C)C	3	-5	1	5	7
O=C(CCCN1C(=O)S/C(=C/c2ccccc2)C1=S)Nc1ccc(C(=O)O)cc1	4	-2	0	-1	-40*
COc1cccc(N2CCN(c3ncnc4c3c(-c3ccccc3)cn4-c3ccc(C)cc3)CC2)c1	-3	-1	0	-4	12
CCOC(=O)N1CCC(N2C(=O)c3ccccc3C2Nc2ccccc2C)CC1 (stereo not drawn)	-3	3	0	0	-71*
Cc1ccccc1NC(=O)CN1CCN(C)CC1	10	0	-1	15	16
CCC(C(=O)O/N=C(\N)c1ccccc1)c1ccccc1 (stereo not drawn)	4	0	1	-8	-5
COc1ccc(CCNC(=O)c2n[nH]c3ccccc23)cc1	5	-3	0	2	-19

Compound activity from PubChem.
